# Test results as given in the supplement of paper PMC6522484.
# ± gives the standard deviation of the averaged measurements.
# Legend:
# [1] = tested on: DLD1; assay: cell viability (CellTiter-Glo) relative to plate median (fraction of plate median); higher = more viable cells; conditions: 5 µM; treatment time 24 h; reporter: 7TFP
# Method in brief: (§1)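 Colorectal cancer cell lines stably transduced with lentiviral TCF/Wnt firefly luciferase reporters (7TFP or TCF4/Wnt) were seeded in 384-well plates. 24 h later they received library compounds at a final 5 µM for 24 h. Parallel plates were read for firefly luciferase or CellTiterGlo luminescence on a Tecan F500 reader. Each well's signal was normalised to the plate median (webcellHTS2, additive, no log transformation), and the mean of two independent replicates is reported.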
# [2] = tested on: HCT116; assay: as above; conditions: 5 µM; treatment time 24 h; reporter: TCF4/Wnt
# Method in brief: as §1
# [3] = tested on: SW480; assay: as above; conditions: 5 µM; treatment time 24 h; reporter: 7TFP
# Method in brief: as §1
# [4] = tested on: DLD1; assay: TCF/Wnt firefly luciferase reporter signal relative to plate median (fraction of plate median); higher = higher Wnt reporter signal; conditions: 5 µM; treatment time 24 h; reporter: 7TFP
# Method in brief: as §1
# [5] = tested on: SW480; assay: as above; conditions: 5 µM; treatment time 24 h; reporter: 7TFP
# Method in brief: as §1
# [6] = tested on: DLD1; assay: cell viability (CellTiter-Glo) relative to plate median (fraction of plate median); higher = more viable cells; conditions: 10 µM, treatment time 24 h
# Method in brief: (§2)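 Kinase inhibitor library compounds were added at a final 10 µM for 24 h to colorectal cancer cells in 384-well plates, 24 h after seeding. The cells stably expressed lentiviral TCF/Wnt firefly luciferase reporters. Firefly luciferase and CellTiterGlo luminescence came from parallel plates, and each well was normalised to its plate median (webcellHTS2, additive, untransformed), averaged over two independent replicates.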
# [7] = tested on: HCT116; assay: as above; conditions: 10 µM; treatment time 24 h; reporter: TCF4/Wnt
# Method in brief: as §2
# [8] = tested on: SW480; assay: as above; conditions: 10 µM; treatment time 24 h; reporter: 7TFP
# Method in brief: as §2
# [9] = tested on: DLD1; assay: TCF/Wnt firefly luciferase reporter signal relative to plate median (fraction of plate median); higher = higher Wnt reporter signal; conditions: 10 µM, treatment time 24 h
# Method in brief: as §2
# [10] = tested on: HCT116; assay: as above; conditions: 10 µM; treatment time 24 h; reporter: TCF4/Wnt
# Method in brief: as §2
# [11] = tested on: SW480; assay: as above; conditions: 10 µM; treatment time 24 h; reporter: 7TFP
# Method in brief: as §2
compound,measurement,setting,value
C=CCc1ccc(OC)cc1,cell viability,[1],1.06 ± 0.092
same,cell viability,[2],1 ± 0.025
same,cell viability,[3],1.03 ± 0.035
same,TCF/Wnt firefly luciferase reporter signal,[4],1.2 ± 0.11
same,TCF/Wnt firefly luciferase reporter signal,[5],1.025 ± 0.0071
CN(C)C(=O)Oc1cc(OC(=O)N(C)C)cc(C(O)CNC(C)(C)C)c1 (configuration not stated),cell viability,[1],0.986 ± 0.021
same,cell viability,[2],1 ± 0.024
same,cell viability,[3],0.961 ± 0.044
same,TCF/Wnt firefly luciferase reporter signal,[4],0.911 ± 0.11
same,TCF/Wnt firefly luciferase reporter signal,[5],1.045 ± 0.0071
Cc1c(O)c(O)cc2c1CC=C1[C@@]2(C)CC[C@@]2(C)[C@@H]3C[C@](C)(C(=O)O)CC[C@]3(C)CC[C@]12C,cell viability,[1],0.88 ± 0.082
same,cell viability,[2],0.981 ± 0.069
same,cell viability,[3],1.03 ± 0.045
same,TCF/Wnt firefly luciferase reporter signal,[4],0.863 ± 0.073
same,TCF/Wnt firefly luciferase reporter signal,[5],0.846 ± 0.079
CCN1CCN(C(=O)Cc2ccc(Nc3ncc(F)c(Nc4ccc(C(=O)Nc5ccccc5Cl)cc4)n3)cc2)CC1 [Aurora A Inhibitor I],cell viability,[6]; reporter: 7TFP,0.955 ± 0.036
same,cell viability,[6]; reporter: TCF4/Wnt,1.09 ± 0.057
same,cell viability,[7],1.09 ± 0.14
same,cell viability,[8],0.927 ± 0.093
same,TCF/Wnt firefly luciferase reporter signal,[9]; reporter: 7TFP,1.16 ± 0.057
same,TCF/Wnt firefly luciferase reporter signal,[9]; reporter: TCF4/Wnt,1.16 ± 0.028
same,TCF/Wnt firefly luciferase reporter signal,[10],1.21 ± 0.071
same,TCF/Wnt firefly luciferase reporter signal,[11],1.02 ± 0.035
O=C(O)c1cccc2nc3ccccc3nc12 [1-Phenazinecarboxylic acid],cell viability,[1],1.12 ± 0.16
same,cell viability,[2],1.05
same,cell viability,[3],1.32 ± 0.11
same,TCF/Wnt firefly luciferase reporter signal,[4],0.986 ± 0.091
same,TCF/Wnt firefly luciferase reporter signal,[5],1.03 ± 0.12
O=c1[nH]c2ccc(Cl)cc2c(N[C@@H]2CN3CCC2CC3)c1-c1nc2ccccc2[nH]1,cell viability,[6]; reporter: 7TFP,1.004 ± 0.0092
same,cell viability,[6]; reporter: TCF4/Wnt,1.06 ± 0.05
same,cell viability,[7],0.521 ± 0.25
same,cell viability,[8],0.992 ± 0.025
same,TCF/Wnt firefly luciferase reporter signal,[9]; reporter: 7TFP,2.27 ± 0.078
same,TCF/Wnt firefly luciferase reporter signal,[9]; reporter: TCF4/Wnt,2.27 ± 0.18
same,TCF/Wnt firefly luciferase reporter signal,[10],0.439 ± 0.17
same,TCF/Wnt firefly luciferase reporter signal,[11],1.8 ± 0.099
COC1CC(OC2CCC3(C)C(CCC4C3CCC3(C)C(C5=CC(=O)OC5)CCC43O)C2)OC(C)C1OC1OC(COC2OC(CO)C(O)C(O)C2O)C(O)C(O)C1O (configuration not stated),cell viability,[1],0.873 ± 0.11
same,cell viability,[2],0.969 ± 0.0099
same,cell viability,[3],0.964 ± 0.044
same,TCF/Wnt firefly luciferase reporter signal,[4],1.14 ± 0.042
same,TCF/Wnt firefly luciferase reporter signal,[5],1.03 ± 0.098
Cc1ccccc1-n1c(Cn2cnc3c(N)ncnc32)nc2cccc(C)c2c1=O,cell viability,[6]; reporter: 7TFP,1.05 ± 0.05
same,cell viability,[6]; reporter: TCF4/Wnt,0.964 ± 0.029
same,cell viability,[7],1.19 ± 0.064
same,cell viability,[8],0.947 ± 0.027
same,TCF/Wnt firefly luciferase reporter signal,[9]; reporter: 7TFP,1.02 ± 0.021
same,TCF/Wnt firefly luciferase reporter signal,[9]; reporter: TCF4/Wnt,0.941 ± 0.027
same,TCF/Wnt firefly luciferase reporter signal,[10],1.18 ± 0.057
same,TCF/Wnt firefly luciferase reporter signal,[11],0.9485 ± 0.005
CN(C)C(=O)Oc1ccc[n+](C)c1,cell viability,[1],1.04 ± 0.042
same,cell viability,[2],1.04 ± 0.11
same,cell viability,[3],1.02
same,TCF/Wnt firefly luciferase reporter signal,[4],1.08 ± 0.078
same,TCF/Wnt firefly luciferase reporter signal,[5],1.05 ± 0.035
CN1C[C@H](C(=O)N[C@]2(C)O[C@@]3(O)[C@@H]4CCCN4C(=O)[C@H](Cc4ccccc4)N3C2=O)C[C@@H]2c3cccc4[nH]cc(c34)C[C@H]21,cell viability,[1],0.89 ± 0.098
same,cell viability,[2],0.878 ± 0.054
same,cell viability,[3],1 ± 0.037
same,TCF/Wnt firefly luciferase reporter signal,[4],0.9 ± 0.052
same,TCF/Wnt firefly luciferase reporter signal,[5],0.884 ± 0.0057
Cc1ccccc1-n1c(Cn2ncc3c(N)ncnc32)nc2cccc(C)c2c1=O,cell viability,[6]; reporter: 7TFP,1.07 ± 0.028
same,cell viability,[6]; reporter: TCF4/Wnt,1.03
same,cell viability,[7],1.22 ± 0.21
same,cell viability,[8],1 ± 0.036
same,TCF/Wnt firefly luciferase reporter signal,[9]; reporter: 7TFP,1.11 ± 0.13
same,TCF/Wnt firefly luciferase reporter signal,[9]; reporter: TCF4/Wnt,0.77 ± 0.022
same,TCF/Wnt firefly luciferase reporter signal,[10],0.604 ± 0.42
same,TCF/Wnt firefly luciferase reporter signal,[11],0.879 ± 0.2
O=C1C(Cl)=C(Cl)C(=O)C(Cl)=C1Cl,cell viability,[1],0.967 ± 0.061
same,cell viability,[2],0.977 ± 0.033
same,cell viability,[3],0.991 ± 0.028
same,TCF/Wnt firefly luciferase reporter signal,[4],0.997 ± 0.16
same,TCF/Wnt firefly luciferase reporter signal,[5],1.02 ± 0.065
